PubChem BioAssay (NCI)
Compounds without any hit were thinned out: in the full panel of roughly 83,000, 20% have a hit.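 Treatment: one concentration, 48 hours, 96-well format. Scoring: percent growth, with anything below 10 considered active.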 Unmarked numbers belong to inactive results. Activity calls are given as the source filed them.

test system: MDA-MB-435 melanoma; experiment: NCI-60 one-dose screen, 48 h (100 = growth as untreated, 0 = no growth, -100 = all killed); conditions: 10 µM unless noted
Experimental: Growth inhibition of the MDA-MB-435 human Melanoma tumor cell line is measured as a screen for anti-cancer activity. Cells are grown in 96 well plates and exposed to the test compound for 48 hours. Compounds are tested at a single concentration, which is 10^-5 M for most compounds. The reported endpoint is percent growth (GI% or GIPRCNT), where numbers from 0 - 100% represent growth inhibition, and numbers from -100% - 0 represent cell death. For example, a value of 40 represents 60% growth inhibition. A value of 0 means no net growth occurred over the course of the experiment. A value of -40 indicates 40% of cells at the beginning of the experiment died by the end of the experiment. A value of -100 means all cells are dead at the end of the experiment.
NCI-60 Human Tumor Cell Lines Screen was performed using the standard one-dose NCI protocol, which is described in more detail at https://dtp.cancer.gov/discovery_development/nci-60/default.htm.
Compounds with GIPRCNT values below 10 were considered active. Activity score was based on GIPRCNT using the following formula: […]
Score is 0 for GIPRCNT values of 100 or above, 50 for GIPRCNT values of 0, and 100 for GIPRCNT values of -100.

SMILES	growth
CCn1cc(C(=O)NN=C2CCCCCC2)c(=O)c2ccc(C)nc21	83.9%
O=C(Cn1cc(CN2C(=O)c3ccccc3S2(=O)=O)nn1)Nc1cccc(Cl)c1	100%
C=C1C(=O)O[C@H]2[C@H]1CC/C(CNC(=O)c1cc3ccccc3[nH]1)=C\CC[C@@]1(C)O[C@@H]21	-37.2% (active)
COc1ccc2c(c1)c(-c1nc(-c3cn(C)c4ncccc34)cs1)cn2CCO	86.5%
COc1cc(C#Cc2ccc(=O)oc2C#Cc2ccccc2)cc(OC)c1OC	96%
C=NNc1ccccc1	105%
CCN(CC)c1ccc(/C=C\c2cc(C)c3cc(C)ccc3n2)cc1	3.36% (active)
Cn1cc(C(=O)c2nc(-c3c[nH]c4ccc(Br)cc34)no2)c2cc(Br)ccc21	63.3%
O=C1Nc2ccccc2C2c3cccn3-c3ccccc3N12 (stereo not given)	7.5% (active)
Cc1ccc(Nc2nc(-c3ccc(F)cc3)c(C#N)c(=O)n2C)cc1	74.7%
COc1cc(Nc2c3ccc(Cl)cc3nc3ccc(OC)cc23)c2ncccc2c1	65.6%
CS(=O)(=O)Nc1cc(-c2ccc3ncnc(Nc4ccc5c(cnn5Cc5cccnc5)c4)c3c2)cnc1Cl	53.9%
COc1ccc(C(O)c2cc3c(N)c(C(=O)Nc4cccc(Cl)c4)sc3nc2C)cc1 (stereo not given)	0.877% (active)
Cc1c2cc[nH]c(=O)c2c(C)c2c1[nH]c1ccc(OC(=O)c3ccccc3)cc12	28%
CS(=O)(=O)Nc1cncc(-c2ccc3ncnc(Nc4ccc(F)c(Cl)c4)c3c2)c1	49%
CCOC(=O)c1c(NC(=O)c2ccc(C(C)(C)C)cc2)sc2cc(O)ccc12	97.4%
CC(O)c1ncc(/C=C2\SC(=S)N(Cc3ccccc3)C2=O)s1 (stereo not given)	80.5%
Cc1ccc(/C=C(\C#N)C(=O)Nc2ncc(Cc3cc(Cl)ccc3Cl)s2)o1	30.4%
Cc1ncc(C(=O)Nc2ccc(CN3CCN(C)CC3)c(C(F)(F)F)c2)cc1C#Cc1cnc(N)c2cnccc12	6.4% (active)
O=C1OCC2=C1C(c1cccc(C(F)(F)F)c1)c1cc3c(cc1N2CCO)OCO3 (stereo not given)	-44.1% (active)

SMILES	growth
Nc1n[nH]c2ccc([C@@H]3Nc4cc5[nH]ncc5cc4[C@H]4C5CCC(C5)[C@@H]34)cc12 (stereo not given in full)	-41.2% (active)
C/C(=N\Nc1nc(C)cs1)c1cc2ccccc2o1	105%
CCN1C(=S)N(CC)C2C1NC(=S)N2/N=C/C=C/c1ccccc1OC (stereo not given)	-42.8% (active)
CCOC(=O)c1c(NC(=O)CSc2n[nH]c3nc4ccccc4n23)sc(CC)c1C	103%
COc1ccccc1NC(=O)c1ccc(/C=C/C(=O)c2nccn2C)cc1	-75.7% (active)
O=C(N=Nc1c(O)[nH]c2ccccc12)Nc1ccc(Cl)cc1	95.5%
NNC(=S)N/N=C/c1ccccn1	46.4%
COc1ccc(C2=CN3CC=CCC3CC2=O)cc1 (stereo not given)	106%
CN(C)Cc1ccc(C(=O)Nc2ccc3ncnc(Nc4ccc(Oc5cccc(F)c5)c(Cl)c4)c3c2)cc1	-89.4% (active)
COc1ccc2nc3cc(Cl)ccc3c(NCCN)c2c1	-90.2% (active)
Cc1ccc2[nH]c(=O)c3c(c2c1)OC(N)=C(C#N)C31C(=O)c2cccc3cccc1c23 (stereo not given)	97.6%
CC1=NN(c2ccc(Cl)cc2)CC1(C)N=O (stereo not given)	48.5%
CCN(CC)CCOc1nc2c3ccc(Cl)cc3nn2c2ccccc12	36.3%
CCOC(=O)c1c2c(n3ccccc13)C(=O)c1ncccc1C2=O	39.8%
C#CCOc1ccc2ncnc(Nc3cccc(NC(=O)CCl)c3)c2c1	81.7%
Cc1ccccc1OCC(O)COc1ccccc1C	94.6%
COc1cc(C(=O)c2c(-c3ccccc3)oc3c(OC)cccc23)cc(OC)c1O	-30.4% (active)
CCc1cccc(Sc2cc(C(=O)N3Cc4ccc(OCCN(C)C)cc4C3)ccc2O)c1	64.1%
CC(CN)[C@@H]1CC[C@]2(CO)CC[C@]3(C)[C@H](CC[C@@H]4[C@@]5(C)CCC(N)C(C)(C)[C@@H]5CC[C@]43C)[C@@H]12 (stereo not given in full)	-29.2% (active)
N=c1sc(Cc2cc(Cl)ccc2Cl)cn1CC(=O)c1ccccc1	-41.5% (active)
